# Reference: PubChem BioAssay AID1159580 (chemical genetic matrix, 2015)
# Screen size: about 5,500 compounds; about 2,000 (36%) were called active. Not shown: some 18% with an inconclusive outcome. Some of the results follow. Values without a mark were called inactive. Cut-off read from the data, not from the text of the source: active = normalized growth mostly below about 0.91 (no sharp cut-off); inconclusive = no clear call, values can overlap the other calls; inactive = mostly above about 0.92.
# Experiment: chemical genetic growth profiling, strain panel (AID 1159580);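 note: tested at 20 µM; growth read once vehicle control cultures reached saturation at 30 °C; 1 = growth at the plate median or of vehicle wells; lower values mean less growth of the strain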
# Conditions: S. cerevisiae deletion strains, growth OD
# [1] = locus YDL101C, strain DUN1, stronger effect = lower value
# [2] = locus YHR030C, strain SLT2, stronger effect = lower value
smiles,measurement,setting,value
OC(CN1CCN(c2nc3ccc(Cl)cc3s2)CC1)CN1CCCN(c2ncc(C(F)(F)F)cc2Cl)CC1 (stereo not given),normalized growth,"locus YAL013W, strain DEP1, stronger effect = lower value",1
same,normalized growth,"locus YBR229C, strain ROT2, stronger effect = lower value",0.943
same,normalized growth,"locus YCL061C, strain MRC1, stronger effect = lower value",0.997
same,normalized growth,[1],1.03
same,normalized growth,"locus YDL134C, strain PPH21, stronger effect = lower value",0.0459 (active)
same,normalized growth,"locus YDR150W, strain NUM1, stronger effect = lower value",0.942
same,normalized growth,"locus YEL061C, strain CIN8, stronger effect = lower value",0.0536 (active)
same,normalized growth,"locus YGR078C, strain PAC10, stronger effect = lower value",1.02
same,normalized growth,[2],0.068 (active)
same,normalized growth,"locus YHR087W, strain rtc3, stronger effect = lower value",0.952
same,normalized growth,"locus YJL187C, strain SWE1, stronger effect = lower value",0.995
same,normalized growth,"locus YJR043C, strain POL32, stronger effect = lower value",1.02
same,normalized growth,"locus YJR075W, strain HOC1, stronger effect = lower value",1.01
same,normalized growth,"locus YKL190W, strain CNB1, stronger effect = lower value",0.0453 (active)
same,normalized growth,"locus YLR039C, strain RIC1, stronger effect = lower value",0.0605 (active)
same,normalized growth,"locus YLR058C, strain SHM2 (second series), stronger effect = lower value",0.999
same,normalized growth,"locus YLR085C, strain ARP6, stronger effect = lower value",0.0639 (active)
same,normalized growth,"locus YLR262C, strain YPT6, stronger effect = lower value",0.0604 (active)
same,normalized growth,"locus YML094W, strain GIM5, stronger effect = lower value",0.0664 (active)
same,normalized growth,"locus YMR219W, strain ESC1, stronger effect = lower value",1.01
same,normalized growth,"locus YMR263W, strain SAP30, stronger effect = lower value",1.02
same,normalized growth,"locus YNL153C, strain GIM3, stronger effect = lower value",1
same,normalized growth,"locus YNL298W, strain CLA4 (second series), stronger effect = lower value",0.0802 (active)
same,normalized growth,"locus YNL322C, strain KRE1, stronger effect = lower value",1.03
same,normalized growth,"locus YNR030W, strain Alg12, stronger effect = lower value",0.0638 (active)
same,normalized growth,"locus YOL006C, strain TOP1, stronger effect = lower value",0.0656 (active)
same,normalized growth,"locus YPL055C, strain LGE1, stronger effect = lower value",0.985
same,normalized growth,"locus YPL241C, strain CIN2, stronger effect = lower value",0.0618 (active)
same,normalized growth,"locus YPR135W, strain CTF4, stronger effect = lower value",0.16 (active)
OC(CN1CCN(c2nc3ccc(Cl)cc3s2)CC1)Cn1ccc2ccccc21 (stereo not given),normalized growth,"locus YAR019C, strain CDC15, stronger effect = lower value",1
same,normalized growth,"locus YBL105C, strain PKC1, stronger effect = lower value",0.99
same,normalized growth,"locus YBR135W, strain CKS1, stronger effect = lower value",0.991
same,normalized growth,"locus YBR136W, strain MEC1, stronger effect = lower value",0.996
same,normalized growth,"locus YBR160W, strain CDC28, stronger effect = lower value",0.985
same,normalized growth,"locus YDL017W, strain CDC7, stronger effect = lower value",0.996
same,normalized growth,"locus YDL028C, strain MPS1, stronger effect = lower value",0.99
same,normalized growth,[1],0.989
same,normalized growth,"locus YDL108W, strain KIN28, stronger effect = lower value",0.986
same,normalized growth,"locus YDL132W, strain cdc53, stronger effect = lower value",1
same,normalized growth,"locus YDL214C, strain PRR2, stronger effect = lower value",0.92
same,normalized growth,"locus YDR052C, strain DBF4, stronger effect = lower value",1
same,normalized growth,"locus YDR054C, strain cdc34, stronger effect = lower value",0.996
same,normalized growth,"locus YDR226W, strain ADK1, stronger effect = lower value",0.99
same,normalized growth,"locus YDR477W, strain SNF1, stronger effect = lower value",0.935
same,normalized growth,"locus YER123W, strain YCK3, stronger effect = lower value",0.903
same,normalized growth,"locus YER133W, strain GLC7, stronger effect = lower value",0.93
same,normalized growth,"locus YFL009W, strain cdc4, stronger effect = lower value",0.993
same,normalized growth,"locus YFL029C, strain CAK1, stronger effect = lower value",0.989
same,normalized growth,"locus YFR003C, strain YPI1, stronger effect = lower value",0.992
same,normalized growth,"locus YFR019W, strain FAB1, stronger effect = lower value",0.935
same,normalized growth,"locus YFR028C, strain CDC14, stronger effect = lower value",0.995
same,normalized growth,"locus YGR040W, strain KSS1, stronger effect = lower value",0.934
same,normalized growth,"locus YGR052W, strain FMP48, stronger effect = lower value",1.02
same,normalized growth,"locus YGR092W, strain DBF2, stronger effect = lower value",0.96
same,normalized growth,[2],0.864
same,normalized growth,"locus YHR079C, strain IRE1, stronger effect = lower value",0.955
same,normalized growth,"locus YHR082C, strain KSP1, stronger effect = lower value",1.05
same,normalized growth,"locus YHR205W, strain SCH9, stronger effect = lower value",0.97
same,normalized growth,"locus YIL147C, strain SLN1, stronger effect = lower value",0.999
same,normalized growth,"locus YJL095W, strain BCK1, stronger effect = lower value",0.954
same,normalized growth,"locus YJL128C, strain PBS2, stronger effect = lower value",0.942
same,normalized growth,"locus YJL157C, strain FAR1, stronger effect = lower value",0.924
same,normalized growth,"locus YJR016C, strain ILV3, stronger effect = lower value",0.991
same,normalized growth,"locus YJR066W, strain TOR1 (second series), stronger effect = lower value",0.875
same,normalized growth,"locus YJR066W, strain TOR1, stronger effect = lower value",0.991
same,normalized growth,"locus YKL048C, strain ELM1, stronger effect = lower value",0.981
same,normalized growth,"locus YKL067W, strain YNK1, stronger effect = lower value",0.924
same,normalized growth,"locus YKL101W, strain HSL1, stronger effect = lower value",0.942
same,normalized growth,"locus YKL193C, strain SDS22, stronger effect = lower value",0.994
same,normalized growth,"locus YKL203C, strain TOR2, stronger effect = lower value",0.981
same,normalized growth,"locus YLR113W, strain HOG1, stronger effect = lower value",0.864
same,normalized growth,"locus YLR133W, strain CKI1, stronger effect = lower value",0.942
same,normalized growth,"locus YLR403W, strain SFP1, stronger effect = lower value",0.926
same,normalized growth,"locus YML070W, strain DAK1, stronger effect = lower value",0.927
same,normalized growth,"locus YMR001C, strain CDC5, stronger effect = lower value",0.988
same,normalized growth,"locus YMR205C, strain PFK2 (second series), stronger effect = lower value",0.948
same,normalized growth,"locus YMR277W, strain FCP1, stronger effect = lower value",1
same,normalized growth,"locus YNL006W, strain LST8, stronger effect = lower value",0.985
same,normalized growth,"locus YNL020C, strain ARK1, stronger effect = lower value",0.942
same,normalized growth,"locus YNL161W, strain CBK1, stronger effect = lower value",0.982
same,normalized growth,"locus YNL183C, strain NPR1, stronger effect = lower value",1
same,normalized growth,"locus YNL207W, strain RIO2, stronger effect = lower value",1
same,normalized growth,"locus YNL222W, strain SSU72, stronger effect = lower value",0.999
same,normalized growth,"locus YNL307C, strain MCK1 (second series), stronger effect = lower value",0.935
same,normalized growth,"locus YOL078W, strain AVO1, stronger effect = lower value",0.976
same,normalized growth,"locus YOL136C, strain PFK27, stronger effect = lower value",0.912
same,normalized growth,"locus YOR061W, strain CKA2, stronger effect = lower value",0.952
same,normalized growth,"locus YOR119C, strain RIO1, stronger effect = lower value",1.01
same,normalized growth,"locus YOR231W, strain MKK1, stronger effect = lower value",0.947
same,normalized growth,"locus YOR329C, strain SCD5, stronger effect = lower value",0.986
same,normalized growth,"locus YPL031C, strain PHO85, stronger effect = lower value",0.938
same,normalized growth,"locus YPL153C, strain RAD53, stronger effect = lower value",0.959
same,normalized growth,"locus YPL204W, strain HRR25, stronger effect = lower value",0.895
same,normalized growth,"locus YPL209C, strain IPL1, stronger effect = lower value",0.989
same,normalized growth,"locus YPL256C, strain CLN2, stronger effect = lower value",0.938
same,normalized growth,"locus YPR025C, strain CCL1, stronger effect = lower value",0.99
same,normalized growth,"locus YPR106W, strain ISR1, stronger effect = lower value",0.991
same,normalized growth,"locus YPR111W, strain DBF20, stronger effect = lower value",0.967
same,normalized growth,"strain NNK1, stronger effect = lower value",0.974
same,normalized growth,"strain TSCII, stronger effect = lower value",0.995
